Screens as filed in PubChem.
Most compounds without a hit are left out; they make up all but 2.9% or so of the library.
Smad3 inh = Smad3/FoxH1 peptide binding inhibitors, primary screen, biochemical, TR-FRET; TR-FRET Smad3/Dy647-FoxH1 peptide binding, europium anti-His; Mothers against decapentaplegic homolog 3 (Homo sapiens), P84022; actives 0.29% (n = 88,000); inhibition, % at 25 µM;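 active = compounds that reduce the energy-transfer binding signal between the protein and its labelled peptide by more than half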
ERb coact inh = inhibitors of ERβ-SRC1 coactivator interaction, primary screen, biochemical, TR-FRET, ERβ LBD, SRC-1 peptide. Estrogen receptor beta (Homo sapiens), Q92731. TR-FRET ER-beta LBD / SRC1-Cy5 peptide binding; receptor agonist-loaded with 1 µM estradiol. inhibition, % at 25.6 µM. actives 1.3% (n = 86,000). AID 633, 2007;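 active = compounds whose percent inhibition of the receptor-coactivator binding signal exceeds about 50% in the single-dose screen, limit read from the data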
Target sequence (Q92731 whole entry, looked up, the tested form may be a part): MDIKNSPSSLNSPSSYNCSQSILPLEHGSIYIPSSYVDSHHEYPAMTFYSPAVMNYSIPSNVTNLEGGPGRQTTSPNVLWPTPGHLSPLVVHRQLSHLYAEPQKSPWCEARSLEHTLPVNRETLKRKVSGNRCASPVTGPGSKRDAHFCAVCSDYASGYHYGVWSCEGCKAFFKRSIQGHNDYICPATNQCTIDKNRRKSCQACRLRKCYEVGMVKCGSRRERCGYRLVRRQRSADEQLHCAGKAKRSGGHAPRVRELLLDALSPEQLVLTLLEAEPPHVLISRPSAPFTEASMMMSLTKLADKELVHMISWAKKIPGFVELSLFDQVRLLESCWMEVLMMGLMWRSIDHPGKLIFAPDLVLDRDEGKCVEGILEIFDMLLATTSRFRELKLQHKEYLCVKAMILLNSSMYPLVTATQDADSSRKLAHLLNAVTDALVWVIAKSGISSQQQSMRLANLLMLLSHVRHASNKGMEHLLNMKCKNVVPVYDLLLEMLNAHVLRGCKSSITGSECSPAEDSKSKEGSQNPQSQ
ERa coact inh = ERα–SRC-1 coactivator interaction inhibitors, primary screen, biochemical, TR-FRET, ERα LBD, estradiol-bound. actives 1.7% (n = 86,000). TR-FRET ER-alpha LBD / SRC-1 peptide. Estrogen receptor (Homo sapiens), P03372. inhibition, % at 25.6 µM; in the data active = inhibition above about 50%
ERa coact pot = enhancers of ERα–SRC-1 coactivator binding, primary screen, biochemical, TR-FRET, ERα LBD, low estradiol; Estrogen receptor (Homo sapiens), P03372; TR-FRET ERalpha-LBD/SRC-Cy5 coactivator binding, 2 h; 100 = basal binding, no effect; coactivator binding (% of control), % at 25.6 µM; actives 1.3% (n = 86,000); AID 639, 2007; in the data active = activity above about 200%;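 note: binding measured in presence of low estradiol as agonist stimulus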
MRP-1 activ = H69AR viability gain despite doxorubicin, primary screen, MRP-1 activator project, H69AR cells, CellTiter-Glo; viability rescue; viability increase, % at 10 µM; actives 0.61% (n = 140,000); AID 799, 2007;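 active = viability gain under doxorubicin at or above a set limit, the compound median plus 3 SD, cut at about 4.7% in these data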;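 note: MRP-1 overexpressing cells given doxorubicin 25 µM after compound pretreatment; 18-22 h compound pretreatment then 72 h with doxorubicin before readout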
MRP reversal = reversal of MRP1-mediated doxorubicin resistance, primary screen, H69AR cells, doxorubicin co-treatment; H69AR cells + 2 uM doxorubicin, CellTiter-Glo, 72 h; differential viability (reversal), % at 10 µM; actives 0.04% (n = 85,000);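 active = viability drop by adding the cancer drug above about 55%, with treated viability meeting a 40% cutoff, limit read from the data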;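 note: larger differential means the compound sensitizes cells more to doxorubicin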
Each line names hits and unclear results; the compound was inactive in the other large screens; [ ] = remark or other dose.

Cn1c(=O)oc2cc(S(=O)(=O)Nc3ccc4c(c3)OCO4)ccc21	ERa coact inh 57[fluorescence artefact?]
COc1cccc(-c2nnc(NC(=O)C3CCCCC3)o2)c1	none
Cc1ccc(C(C(=O)NC(C)(C)C)N(Cc2cccs2)C(=O)c2csnn2)cc1 (centres undefined)	ERa coact inh 60 (no result: MRP-1 activ)
Cc1ccccc1C(=O)Nc1cccc(NC(=O)c2ccc(-c3ccc(Br)cc3)o2)c1	ERa coact inh 79[fluorescence artefact?]
COc1ccc(/C=C/C(O)=C2/C(=O)N(C)C3(C)CC2c2ccccc2O3)cc1 (centres undefined)	ERa coact inh 63
COc1ccccc1NC(=O)N(C1CCCC1)C1CCN(C(C)=O)CC1	none
CC(C)N(Cc1cc2ccccc2[nH]c1=O)C(=O)C(C)(C)C	MRP-1 activ 9.3
CCC(=O)Nc1ccc(Cl)c(NC(=S)NC(=O)COc2ccccc2)c1	none (no result: Smad3 inh, ERb coact inh, ERa coact inh, ERa coact pot, MRP reversal)
CCC(=O)Nc1nonc1-c1nc2ccccc2n1Cc1ccc(Cl)c(Cl)c1	ERb coact inh 51[fluorescence artefact?], ERa coact inh 58[fluorescence artefact?] (no result: MRP-1 activ)
CN1CCCN(C)C1c1cc([N+](=O)[O-])ccc1O	none (no result: ERb coact inh, ERa coact inh, ERa coact pot, MRP-1 activ, MRP reversal)
CC(NC(=O)c1ccc(Br)cc1)c1ccc2c(c1)CCCC2 (centres undefined)	MRP-1 activ 5.6 (no result: Smad3 inh, ERb coact inh, ERa coact inh, ERa coact pot, MRP reversal)
COc1ccc(-c2oc(NC(=O)CSc3ncn[nH]3)c(C#N)c2-c2ccc(OC)cc2)cc1	none
NS(=O)(=O)c1ccc(NC(=O)Nc2ccccc2F)cc1	none (no result: ERb coact inh, ERa coact inh, ERa coact pot, MRP-1 activ, MRP reversal)
COc1ccc(S(=O)(=O)N(C)C)cc1NCC(=O)Nc1ccc(Br)cc1F	none (no result: Smad3 inh, ERb coact inh, ERa coact inh, ERa coact pot, MRP reversal)
Cc1cc(-c2ccc(Cl)cc2)c(C#N)c(N)n1	ERa coact pot 285.1[fluorescence artefact?]
COc1ccc2nc(-c3ccco3)c(-c3ccco3)nc2c1	ERb coact inh 98.1[fluorescence artefact?], ERa coact inh 97.1[fluorescence artefact?]
CC(=O)Nc1ccc(OCC(O)Cn2cnc3ccccc32)cc1 (centres undefined)	ERa coact pot 636[fluorescence artefact?]
Cc1ccc(/C=C/C(O)=C2/C(=O)N(C)C3(C)CC2c2ccccc2O3)cc1 (centres undefined)	none (no result: Smad3 inh, ERb coact inh, ERa coact inh, ERa coact pot, MRP reversal)
O=C(Nc1cccc(-c2nnc(-c3ccccc3)o2)c1)C1CCCCC1	ERa coact pot 208[fluorescence artefact?]
c1ccc(-c2nnc(N3CCN(c4ccccn4)CC3)c3ccccc23)cc1	none
c1ccc(-c2nc3c4ccccc4nc(N4CCN(c5ccccn5)CC4)n3n2)cc1	ERa coact pot 215[fluorescence artefact?] (no result: MRP-1 activ)
Nc1ccn([C@H]2O[C@H](COC(=O)C34CC5CC(CC(C5)C3)C4)[C@@H](O)[C@@H]2O)c(=O)n1	none (no result: ERb coact inh, ERa coact inh, ERa coact pot, MRP-1 activ, MRP reversal)
C[C@@H](N=C(N)N)C(=O)O	none (no result: ERb coact inh, ERa coact inh, ERa coact pot, MRP-1 activ, MRP reversal)
COC(=O)c1ccc(Cn2nnc3c(sc4nc(N5CCOCC5)c5c(c43)CCCC5)c2=O)o1	none (no result: MRP-1 activ)
O=C(Cn1c(=O)oc2ccccc21)Nc1ccc(S(=O)(=O)N2CCCCC2)cc1	ERa coact inh 62.6[fluorescence artefact?]
Cc1nc2c(ccc3nc(NC(=O)Cc4cccc5ccccc45)sc32)s1	none (no result: Smad3 inh, ERb coact inh, ERa coact inh, ERa coact pot, MRP reversal)
COc1ccc(/C=C/C(=O)c2ccc(NC(=O)c3cccs3)cc2)cc1OC	none (no result: Smad3 inh, ERb coact inh, ERa coact inh, ERa coact pot, MRP reversal)
Cc1nc2c(ccc3nc(NC(=O)C(c4ccccc4)c4ccccc4)sc32)s1	MRP-1 activ 15 (no result: Smad3 inh, ERb coact inh, ERa coact inh, ERa coact pot, MRP reversal)
CC(NC(=O)c1ccc(F)cc1)c1ccc2c(c1)CCCC2 (centres undefined)	none (no result: Smad3 inh, ERb coact inh, ERa coact inh, ERa coact pot, MRP reversal)
C/C(N[O-])=C(\C)[N+]([O-])=[Co].C/C(N[O-])=C(\C)[N+]([O-])=[Co].CC(=N\[O-])/C(C)=N/[O-].CC(=N\[O-])/C(C)=N/[O-].[CH3-].[CH3-]	none (no result: ERb coact inh, ERa coact inh, ERa coact pot, MRP-1 activ, MRP reversal)
COc1ccc(C(=O)Oc2c(CN3CCOCC3)cc(Cl)c3cccnc23)cc1	none
O=C1c2ccccc2C(=O)c2c(NC(=O)c3ccc4c5c(ncnc35)-c3ccccc3C4=O)cccc21	none (no result: ERb coact inh, ERa coact inh, ERa coact pot, MRP-1 activ, MRP reversal)
COc1ccc2[nH]c(=O)c(-c3noc(-c4ccccc4)n3)cc2c1	ERb coact inh 61[fluorescence artefact?], ERa coact inh 69[fluorescence artefact?]
N#Cc1c(-c2ccc(Cl)cc2)nc2n(c1=O)CCCS2	none
COc1cc(C(=O)Oc2c(CN3CCOCC3)cc(Cl)c3cccnc23)cc(OC)c1OC	ERa coact pot 218
O=C(COc1ccc(F)c(Cl)c1)c1ccc[nH]1	ERa coact inh 66.5[fluorescence artefact?]
O=C(Cn1cnc2c(cnn2-c2ccccc2)c1=O)N1CCOCC1	none
COc1cccc(C2CC(c3ccccc3OC)n3ncnc3N2)c1 (centres undefined)	ERa coact pot 595[fluorescence artefact?]
Nc1nc(-c2ccco2)cs1	none
